Reference: the supplement of paper PMC3334620
In all, about 33,000 sequences were measured (“E-score (-0.5 to 0.5)”: median about -8e-05, highest 2% from about 0.23 on). Shown is part of a subset that was picked to be rich in the highest values.

Target: T1, Nrg2 (UniProt P38082)
T1 sequence: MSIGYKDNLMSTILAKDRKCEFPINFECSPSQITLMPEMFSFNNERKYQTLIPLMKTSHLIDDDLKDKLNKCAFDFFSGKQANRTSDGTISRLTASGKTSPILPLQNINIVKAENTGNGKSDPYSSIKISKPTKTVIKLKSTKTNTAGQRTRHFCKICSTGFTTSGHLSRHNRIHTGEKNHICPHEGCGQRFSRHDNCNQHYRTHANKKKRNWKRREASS
Assay: PBM E-score (8-mer binding enrichment) (E-score (-0.5 to 0.5)); higher = stronger / more preferred TF binding
Conditions: protein concentration: 100 nM; construct: GST-full length
Procedure, shortened: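 Using PURExpress in vitro transcription/translation, GST-tagged yeast transcription factors were made in full-length or DNA-binding-domain form. These were applied at about 100-200 nM to double-stranded universal all-10-mer Agilent arrays, and bound protein was detected with fluorescent anti-GST. Scans were normalised with masliner before the Universal PBM Analysis Suite assigned E-scores to ungapped eight-base words pooled with their reverse complements.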

Row | Sequence | PBM E-score
1 | CTAAACCC | -0.0134
2 | TTTATAAA | 0.245
3 | ACTAGCTA | 0.0559
4 | CACCTCTC | -0.0403
5 | AATTCGCA | 0.229
6 | TCCGGCCA | 0.00685
7 | ACAAGCGC | 0.0708
8 | GTCTCTCA | -0.0103
9 | GGTTTCGA | 0.191
10 | ACATAATA | 0.295
11 | TCAAATGA | -0.0989
12 | CCCTCATC | -0.0723
13 | AGCGATCC | -0.129
14 | CACCTATA | -0.032
15 | AGTACTAC | 0.118
16 | GATACATA | 0.246
17 | GCGGCCAA | -0.133
18 | CGATCCTA | 0.00763
19 | GAACAATA | 0.277
20 | GCGCTACC | -0.139
21 | CGAGACCG | -0.0751
22 | CAGTTGCC | -0.092
23 | AGTCCCAC | -0.079
24 | GACTCCCA | -0.248
25 | AAGGGACG | 0.207

Row | Sequence | PBM E-score
26 | CAAGCGCA | 0.363
27 | AACGAAAC | 0.117
28 | CACTGAGC | -0.0828
29 | CGAATCAC | 0.117
30 | CGCAACTC | 0.147
31 | AGACCGTA | -0.242
32 | ATGAATGA | 0.0659
33 | CGGAGATA | 0.0572
34 | GAACAAAA | 0.195
35 | AATATTAC | 0.14
36 | ACCCAGGG | 0.0967
37 | GGATAGTA | 0.177
38 | CTATGACA | -0.012
39 | ATGACAAG | 0.142
40 | AGATTTGG | -0.144
41 | GATCAACA | -0.0582
42 | ACTTGGCC | -0.0839
43 | GCCCTGAC | -0.00086
44 | ACCCTGGC | 0.338
45 | CAGGGCGG | -0.0602
46 | GATACATC | 0.134
47 | CATCAGGG | 0.229
48 | CAATATAA | 0.212
49 | AAGCGCTA | 0.0465
50 | TCGGTCAA | 0.0158

Row | Sequence | PBM E-score
51 | CATCTTAC | -0.00815
52 | AAAATATA | 0.00189
53 | ACTGTGGA | -0.109
54 | CTCTATAC | -0.0911
55 | CAAACAGC | 0.00877
56 | ATCGTGAA | -0.0316
57 | AAAACCTA | 0.0556
58 | ACCACAAT | -0.0522
59 | CTTAATGA | 0.0652
60 | TCGTGAGA | -0.0385
61 | ATTGGCCA | 0.171
62 | ATACAGGC | -0.0144
63 | CTTCAGCC | -0.229
64 | AGTTGGCA | 0.1
65 | ACGACCAA | -0.12
66 | GCTGTGTA | -0.051
67 | CGGAGCAA | 0.0265
68 | ATATTATC | 0.0409
69 | GCGACCAA | 0.248
70 | ATCTAGAA | -0.0175
71 | GAGGGTCC | 0.282
72 | CTTTCGCA | -0.0222
73 | CGCCGGAC | 0.0155
74 | CAGTGAAA | 0.0943
75 | AAGCTTCC | -0.206

Row | Sequence | PBM E-score
76 | CGAAGACG | -0.0796
77 | ATTGTCGG | 0.247
78 | CAACCCTA | 0.0574
79 | GCGTTAGA | 0.0176
80 | GTAATTGA | 0.00642
81 | AATATATA | 0.0908
82 | CATTAAAC | 0.0682
83 | CTAAACCA | -0.179
84 | TGTCCGAA | 0.143
85 | CAGGGTGC | 0.19
86 | TGCGGGAA | 0.125
87 | AAACCTCC | -0.115
88 | AATTCTAG | -0.027
89 | CGCGGATA | 0.246
90 | TGATAGCA | 0.14
91 | AGGACAGA | 0.0623
92 | CGGGCTAC | -0.0936
93 | AGGTCGGG | -0.142
94 | AAGGGGAT | 0.205
95 | CATTTCCA | 0.237
96 | TATTTCCA | 0.0167
97 | GCGTGAGA | 0.297
98 | GAGCTACA | -0.114
99 | TAATATAA | 0.302
100 | CAAAGCAG | 0.0557

Row | Sequence | PBM E-score
101 | CTTAACTA | 0.0617
102 | ACAAGAGC | 0.0831
103 | ACGCGAAA | 0.242
104 | GACCAAGA | 0.0552
105 | ACAAGATA | 0.103
106 | GGAATTAA | 0.153
107 | ATTCCACG | 0.0249
108 | ACCCCTGC | 0.066
109 | AAATGATA | 0.225
110 | AGTGCTAG | -0.0309
111 | AGCAAAGG | 0.0268
112 | ATTGTTTC | 0.256
113 | AATATTCG | 0.177
114 | ATCTGCTC | -0.0264
115 | TCATTAAA | 0.35
116 | TCTCTTAA | 0.123
117 | AGATACTG | 0.242
118 | TCCTAGGA | -0.0933
119 | GAGTACTC | 0.23
120 | AAAGGGTC | 0.318
121 | ATCGATAC | 0.133
122 | AGTGAAGC | 0.054
123 | GCTCAGCA | -0.133
124 | CACCTCGA | 0.256
125 | CCACTACA | 0.045

Row | Sequence | PBM E-score
126 | AAAGGGCG | 0.0812
127 | CATCCAAA | -0.00312
128 | TCAGTGCA | 0.0253
129 | AAAAGTCG | 0.0204
130 | AGCTTTCG | -0.106
131 | ATTGCAAT | 0.243
132 | TCGAACAA | 0.259
133 | CGTGAAGA | -0.0995
134 | GGCGAAGA | -0.0414
135 | AAACCCTG | 0.318
136 | ATATAACG | 0.243
137 | CGCATATC | 0.293
138 | AAGGTCCA | 0.073
139 | AACTCGGA | 0.13
140 | GTATTATA | 0.254
141 | GGTCTGAC | 0.0413
142 | AGTAAGGG | 0.233
143 | CGGGGGAC | -0.242
144 | ATAATCCA | 0.128
145 | AACCCTAG | 0.0468
146 | AATTTATA | 0.201
147 | GAGATATC | 0.282
148 | AGGCCCCT | 0.0783
149 | CCCAGACG | -0.0304
150 | TAAGAACA | 0.26

Row | Sequence | PBM E-score
151 | AGGGACGC | 0.196
152 | GATATGGA | 0.259
153 | CAAAGGCA | -0.173
154 | ATACAGGG | 0.274
155 | AGCTATCC | -0.208
156 | AGTCGACA | 0.194
157 | ATTCTTTA | -0.0742
158 | ACGTTTCC | -0.16
159 | AACCCGCC | 0.00993
160 | ACGAACGC | 0.267
161 | CTGTAGGA | 0.0349
162 | AGTGAAAG | -0.0491
163 | ATTTGCTC | 0.156
164 | CAGTATGG | 0.0291
165 | CACTTCGA | 0.0548
166 | ATTAGTTA | 0.268
167 | CTCTTGAA | -0.0353
168 | AAGACAAG | -0.0376
169 | ATTGAGAG | 0.0708
170 | CAAACCAC | -0.00637
171 | CTGGTGGC | 0.00474
172 | CAGACGAA | 0.252
